What is called AC50 is the concentration giving half of the maximal activity seen.

The nature of assay [1]: ATG_GAL4_TRANS: Attagene TRANS-FACTORIAL HepG2 Assay for GAL4 (Internal Marker) (AID 2282976; active = hit-call score of the fitted dose curve at least 0.9, where 1 is the maximum). Conditions: HepG2 Attagene TRANS GAL4 internal marker reporter. The method, boiled down: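 In transfected human HepG2 liver cells dosed 24 h, GAL4 reporter mRNA serves as a baseline marker. Detection by RT-PCR with fluorescent capillary electrophoresis, activity fitted upward relative to DMSO.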

The target of assay [2] is Estrogen-related receptor gamma (Homo sapiens) (UniProt P62508). The assay is described as follows: ATG_ERRg_TRANS: Attagene TRANS-FACTORIAL HepG2 Assay for human Estrogen-Related Receptor gamma (ERRg) (AID 2282977; active = hit-call score of the fitted dose curve at least 0.9, where 1 is the maximum;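 also: hits increase reporter signal over DMSO so potencies reflect activators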). Conditions: HepG2 Attagene TRANS reporter, ERRg transactivation. Summed up: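 Transient HepG2 transfectants, 24 h compound exposure, GAL4-UAS reporter mRNA by RT-PCR/6-FAM labelling/capillary electrophoresis; positive direction vs DMSO.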
Sequence of Estrogen-related receptor gamma (Homo sapiens) (P62508 whole entry, looked up, the tested form may be a part): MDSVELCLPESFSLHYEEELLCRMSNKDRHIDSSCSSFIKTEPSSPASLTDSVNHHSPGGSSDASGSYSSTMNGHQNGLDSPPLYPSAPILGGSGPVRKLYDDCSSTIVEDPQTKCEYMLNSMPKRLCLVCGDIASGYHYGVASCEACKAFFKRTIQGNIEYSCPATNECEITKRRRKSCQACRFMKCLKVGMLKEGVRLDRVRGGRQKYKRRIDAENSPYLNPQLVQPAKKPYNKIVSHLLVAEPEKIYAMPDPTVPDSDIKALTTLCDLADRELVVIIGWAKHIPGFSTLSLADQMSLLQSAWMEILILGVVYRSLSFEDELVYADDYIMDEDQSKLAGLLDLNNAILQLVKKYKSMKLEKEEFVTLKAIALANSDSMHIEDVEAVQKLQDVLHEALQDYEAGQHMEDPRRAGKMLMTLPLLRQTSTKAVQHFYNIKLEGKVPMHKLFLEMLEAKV

Assay [3] concerns the target Glucocorticoid receptor (Homo sapiens) (UniProt P04150). The assay is described as follows: ATG_GR_TRANS: Attagene TRANS-FACTORIAL HepG2 Assay for human Glucocorticoid Receptor (GR) (AID 2282978; active = hit-call score of the fitted dose curve at least 0.9, where 1 is the maximum;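 also: activators score as hits since higher reporter transcript over DMSO is fitted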). Conditions: HepG2 Attagene TRANS GR reporter, mRNA transcription. The method, boiled down:
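Multiplexed TRANS reporter system, HepG2; 24 h exposure; RNA → oligo(dT) RT → reporter-specific PCR → 6-FAM primer extension → HpaI cut → CE fluorescence. Gain-of-signal vs DMSO.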

Assay [4] has as its target Oxysterols receptor LXR-alpha (Homo sapiens) (UniProt Q13133). The assay is described as follows: ATG_LXRa_TRANS: Attagene TRANS-FACTORIAL HepG2 Assay for human Liver X Receptor alpha (LXRa) (AID 2282980; active = hit-call score of the fitted dose curve at least 0.9, where 1 is the maximum). Conditions: HepG2 Attagene TRANS reporter, LXRa transactivation. Summed up: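 Chemical-induced reporter mRNA measured by RT-PCR with fluorescent labelling and capillary electrophoresis after 24 h dosing of transiently transfected HepG2 cells expressing exogenous NR-Gal4 chimeras; increases scored against DMSO baseline.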

The target in assay [5] is Oxysterols receptor LXR-beta (Homo sapiens) (UniProt P55055). The experiment in a line: ATG_LXRb_TRANS: Attagene TRANS-FACTORIAL HepG2 Assay for human Liver X Receptor beta (LXRb) (AID 2282981; active = hit-call score of the fitted dose curve at least 0.9, where 1 is the maximum). Conditions: HepG2 Attagene TRANS GAL4-LXRb reporter, mRNA. Summed up:
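Gain-of-signal mRNA reporter endpoint, DMSO as negative control. Transiently transfected HepG2 cells carrying the NR-Gal4 chimera and GAL4-UAS reporter units were treated 24 h; transcripts quantified by RT-PCR and capillary electrophoresis fluorescence.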

For assay [6], the target named is Hepatocyte nuclear factor 4-alpha (Homo sapiens) (UniProt P41235). The assay is described as follows: ATG_HNF4a_TRANS: Attagene TRANS-FACTORIAL HepG2 Assay for human Hepatocyte Nuclear Factor 4 alpha (HNF4a) (AID 2282982; active = hit-call score of the fitted dose curve at least 0.9, where 1 is the maximum). Conditions: HepG2 HNF4a transactivation reporter, mRNA readout. The method, boiled down:
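Gain-of-signal mRNA induction, relative to DMSO vehicle, was read after 24 h compound treatment of HepG2 cells bearing transfected GAL4-UAS reporters. Detection used RT-PCR, 6-FAM primer extension and capillary electrophoresis.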

The nature of assay [7]: ATG_M_06_TRANS: Attagene TRANS-FACTORIAL HepG2 Assay for M06 Transcription Factor (Internal Marker) (AID 2282983; active = hit-call score of the fitted dose curve at least 0.9, where 1 is the maximum). Conditions: HepG2 Attagene TRANS M06 internal marker reporter. Summed up:
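Cells: HepG2, transient multi-reporter transfection. Exposure: 24 h. Detection: RT-PCR, 6-FAM labelling, HpaI digestion (2 h, 37 °C), capillary electrophoresis. Baseline: DMSO.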

Assay [8] is described as follows: ATG_M_32_TRANS: Attagene TRANS-FACTORIAL HepG2 Assay for M32 Transcription Factor (Internal Marker) (AID 2282984; active = hit-call score of the fitted dose curve at least 0.9, where 1 is the maximum;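 also: transcript level of a background control reporter unit measured by RT-PCR and capillary electrophoresis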). Conditions: HepG2 Attagene TRANS M32 internal marker reporter. Summed up: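 Capillary electrophoresis of 6-FAM-labelled reporter fragments gives the signal; data fitted for gain over DMSO negative control. Source: HepG2 cells bearing transient multiple reporter transcription units, 24 h exposure.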

For assay [9], the target named is Nuclear receptor subfamily 4 group A member 2 (Homo sapiens) (UniProt P43354). The assay is described as follows: ATG_NURR1_TRANS: Attagene TRANS-FACTORIAL HepG2 Assay for human Nuclear Receptor Related Protein 1 (NURR1) (AID 2282985; active = hit-call score of the fitted dose curve at least 0.9, where 1 is the maximum). Conditions: HepG2 Attagene TRANS reporter, mRNA readout. Summed up: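 HepG2 / transient MRTU transfection / 24 h compound exposure / RT-PCR + CE fluorescence of reporter mRNA / gain-of-signal vs DMSO.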
Sequence of Nuclear receptor subfamily 4 group A member 2 (Homo sapiens) (P43354 whole entry, looked up): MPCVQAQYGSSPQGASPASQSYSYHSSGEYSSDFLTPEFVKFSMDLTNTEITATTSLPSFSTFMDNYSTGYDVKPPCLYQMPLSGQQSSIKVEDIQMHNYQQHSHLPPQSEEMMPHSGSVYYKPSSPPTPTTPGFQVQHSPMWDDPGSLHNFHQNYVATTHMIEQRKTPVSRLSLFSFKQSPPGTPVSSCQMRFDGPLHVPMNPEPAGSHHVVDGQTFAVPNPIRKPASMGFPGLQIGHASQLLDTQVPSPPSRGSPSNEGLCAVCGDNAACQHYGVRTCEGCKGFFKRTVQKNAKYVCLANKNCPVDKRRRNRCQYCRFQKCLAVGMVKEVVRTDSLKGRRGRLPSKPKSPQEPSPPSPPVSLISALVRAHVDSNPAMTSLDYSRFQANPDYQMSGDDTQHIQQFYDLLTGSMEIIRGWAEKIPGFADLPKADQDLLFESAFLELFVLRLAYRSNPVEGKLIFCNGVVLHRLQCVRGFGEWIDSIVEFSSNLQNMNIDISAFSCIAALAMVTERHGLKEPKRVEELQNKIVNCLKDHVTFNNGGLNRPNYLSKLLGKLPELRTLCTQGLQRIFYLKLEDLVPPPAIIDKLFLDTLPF

Assay [10] has as its target Transcriptional activator Myb (Homo sapiens) (UniProt P10242). The assay is described as follows: ATG_Myb_CIS: Attagene CIS-FACTORIAL HepG2 Assay for human Myeloblastosis (Myb) Proto-Oncogene Transcription Factor (AID 2282986). Conditions: HepG2 Attagene CIS-FACTORIAL Myb reporter transcription; actives raise or lower the signal. Summed up: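 Endogenous transcription factor activity at a Myb-responsive cis element is reported in human liver HepG2 cells after 24 h chemical treatment. Reporter mRNA is detected by RT-PCR and capillary electrophoresis fluorescence, with DMSO as baseline.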

The target of assay [11] is Nuclear respiratory factor 1 (Homo sapiens) (UniProt Q16656). The assay is described as follows: ATG_NRF1_CIS: Attagene CIS-FACTORIAL HepG2 Assay for human Nuclear Respiratory Factor 1 (NRF1) Orphan Gene (AID 2282987). Conditions: HepG2 NRF1 cis-element reporter, Attagene multiplex; actives raise or lower the signal. Summed up: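 Human hepatoma HepG2 cells carrying transfected promoter-regulated reporter units were incubated with test chemicals for 24 h. Reporter transcripts were measured by RT-PCR plus capillary electrophoresis, and endpoints derived by bidirectional fitting with DMSO as baseline.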
Sequence of Nuclear respiratory factor 1 (Homo sapiens) (Q16656 whole entry, looked up): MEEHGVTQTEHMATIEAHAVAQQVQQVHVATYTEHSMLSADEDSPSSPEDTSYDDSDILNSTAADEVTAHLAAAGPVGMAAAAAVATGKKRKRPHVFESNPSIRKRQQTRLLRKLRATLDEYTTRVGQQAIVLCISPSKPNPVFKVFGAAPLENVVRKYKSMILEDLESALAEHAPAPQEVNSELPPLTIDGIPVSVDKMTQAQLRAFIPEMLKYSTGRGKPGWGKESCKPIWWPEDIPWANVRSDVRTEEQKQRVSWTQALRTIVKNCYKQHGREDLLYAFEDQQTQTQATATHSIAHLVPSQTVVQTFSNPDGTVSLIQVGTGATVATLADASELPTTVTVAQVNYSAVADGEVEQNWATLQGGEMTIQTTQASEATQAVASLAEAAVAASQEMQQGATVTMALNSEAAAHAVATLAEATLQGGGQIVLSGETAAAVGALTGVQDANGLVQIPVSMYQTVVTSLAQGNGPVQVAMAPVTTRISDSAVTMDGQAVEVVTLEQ

Assay [12] in a line: ATG_NFI_CIS: Attagene CIS-FACTORIAL HepG2 Assay for human Nuclear Factor I (NFI) (AID 2282989). Conditions: HepG2 cis-regulatory reporter, NFI response element transcription; actives raise or lower the signal. The method, boiled down: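 HepG2 cells transiently transfected with cis-element-driven multiplexed reporter transcription units, dosed for 24 h. Reporter mRNA quantified by RT-PCR, fluorescent labelling, HpaI digestion and capillary electrophoresis; bidirectional fit versus DMSO baseline.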

The target in assay [13] is Myc proto-oncogene protein (Homo sapiens) (UniProt P01106). The experiment in a line: ATG_Myc_CIS: Attagene CIS-FACTORIAL HepG2 Assay for human Myelocytomatosis (Myc) Proto-Oncogene Transcription Factor (AID 2282990). Conditions: HepG2, Attagene cis-reporter transcription factor activity; actives raise or lower the signal. The method, boiled down:
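Fluorescence intensity of reporter-specific cDNA fragments, separated by capillary electrophoresis, gives the signal. Transfected HepG2 cells carrying cis-promoter reporter constructs are incubated with compound for 24 h; DMSO serves as baseline.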

A short description of assay [14]: ATG_NRF2_ARE_CIS: Attagene CIS-FACTORIAL HepG2 Assay for human Nuclear Factor Erythroid 2 Related Factor 2 (NFR2) response to Antioxidant Response Elements (ARE) (AID 2282992).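 As to AC50: reporter mRNA level measured by RT-PCR and capillary electrophoresis fluorescence.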 Conditions: HepG2 Attagene ARE/NRF2 reporter, transcription factor activity; actives raise or lower the signal. Summed up: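 HepG2 cells transiently transfected with multiplexed cis-regulated reporter transcription units measure endogenous transcription factor activity. Reporter mRNA at 24 h is quantified by RT-PCR, fluorescent labelling and capillary electrophoresis, with bidirectional fitting relative to DMSO.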

Assay [15] is described as follows: ATG_Oct_MLP_CIS: Attagene CIS-FACTORIAL HepG2 Assay for human Octamer-Binding Transcription Factor (Oct) (AID 2282993). Conditions: HepG2 Attagene cis-factorial Oct reporter, mRNA; actives raise or lower the signal. Summed up:
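HepG2 cells transiently transfected with cis-promoter-driven multiplexed reporter transcription units, dosed for 24 h. Reporter mRNA quantified by RT-PCR, fluorescent labelling, HpaI digestion and capillary electrophoresis; bidirectional fits versus DMSO baseline.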

Assay [16] addresses Cellular tumor antigen p53 (Homo sapiens) (UniProt P04637). The assay is described as follows: ATG_p53_CIS: Attagene CIS-FACTORIAL HepG2 Assay for human p53 Transcription Factor (AID 2282994). Conditions: HepG2 p53 cis-element reporter, Attagene mRNA; actives raise or lower the signal. The method, boiled down: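 HepG2 cells transiently transfected with multiplexed cis-regulated reporter transcription units read endogenous TF activity. After 24 h compound exposure, reporter mRNA was quantified by RT-PCR, fluorescent labelling, HpaI digestion and capillary electrophoresis; bidirectional fits versus DMSO baseline.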

A short description of assay [17]: BSK_3C_TissueFactor: BioMAP Diversity Plus: 3C Assay for Tissue Factor Biomarker Activity (AID 2282997). Conditions: BioMAP 3C HUVEC, tissue factor biomarker readout; actives raise or lower the signal. Summed up: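 Dosing of human umbilical vein endothelial cells preceded a 24 h incubation. Tissue Factor was then read by ELISA, with increases and decreases both scored relative to DMSO controls.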

Assay [18] is described as follows: BSK_3C_uPAR: BioMAP Diversity Plus: 3C Assay for Urokinase-type plasminogen activator receptor (uPAR) Biomarker Activity (AID 2282998). Conditions: BioMAP 3C HUVEC, uPAR biomarker ELISA; actives raise or lower the signal. Summed up:
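Human umbilical vein endothelial primary cells were exposed to test chemical for 24 h. Cell-surface uPAR was then quantified by ELISA, and responses were fitted bidirectionally against DMSO as negative control and baseline.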

Assay [19] deals with Bile acid receptor (Homo sapiens) (UniProt Q96RI1). The experiment in a line: ATG_FXR_TRANS: Attagene TRANS-FACTORIAL HepG2 Assay for Farnesoid X Receptor (FXR) (AID 2282979; active = hit-call score of the fitted dose curve at least 0.9, where 1 is the maximum;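 also: hits raise reporter mRNA above DMSO so AC50 marks FXR activation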). Conditions: HepG2 Attagene TRANS FXR-GAL4 reporter transcription. Summed up: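 Reporter transcripts from transfected HepG2 cells were measured 24 h after dosing, using RT-PCR with capillary electrophoresis of 6-FAM-labelled fragments. The read-out reflects activity of exogenous FXR-Gal4 chimera on GAL4-UAS units, with induction relative to DMSO.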

Assay [20] in a line: ATG_NF_kB_CIS: Attagene CIS-FACTORIAL HepG2 Assay for human Nuclear Factor Kappa B (NF-kB) (AID 2282991). Conditions: HepG2 Attagene cis-factorial NF-kB reporter mRNA; actives raise or lower the signal. Summed up: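 Multiplexed cis-reporter assay in transiently transfected HepG2. 24 h treatment; RNA isolated, RT-PCR, labelled fragments resolved by CE. DMSO baseline.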

Where “and” joins values, the source holds several entries; their conditions need not be identical. Equal entries are not always repeated. Inconclusive results are not listed. A structure can be active in one record and inactive in another. Calls of active or inactive are those of the source. The calls were made as follows, unless noted: active = hit-call score of the fitted dose curve at least 0.9, where 1 is the maximum; inactive = score below 0.9.

Sequence of Hepatocyte nuclear factor 4-alpha (Homo sapiens) (P41235 whole entry, looked up, the tested form may be a part): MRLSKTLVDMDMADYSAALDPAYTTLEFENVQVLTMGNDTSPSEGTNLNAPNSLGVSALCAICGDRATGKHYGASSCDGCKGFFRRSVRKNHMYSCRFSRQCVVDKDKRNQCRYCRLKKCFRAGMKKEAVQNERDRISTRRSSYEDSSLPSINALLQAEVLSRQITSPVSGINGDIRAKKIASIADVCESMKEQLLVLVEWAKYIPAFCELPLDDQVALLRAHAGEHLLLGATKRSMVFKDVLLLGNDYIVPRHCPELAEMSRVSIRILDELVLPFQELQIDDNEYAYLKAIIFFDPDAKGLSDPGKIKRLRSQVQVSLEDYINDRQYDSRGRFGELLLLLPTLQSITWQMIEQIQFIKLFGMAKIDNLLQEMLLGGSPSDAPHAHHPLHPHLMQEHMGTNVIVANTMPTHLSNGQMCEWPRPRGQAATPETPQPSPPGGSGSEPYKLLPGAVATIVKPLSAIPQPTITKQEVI
Sequence of Transcriptional activator Myb (Homo sapiens) (P10242 whole entry, looked up): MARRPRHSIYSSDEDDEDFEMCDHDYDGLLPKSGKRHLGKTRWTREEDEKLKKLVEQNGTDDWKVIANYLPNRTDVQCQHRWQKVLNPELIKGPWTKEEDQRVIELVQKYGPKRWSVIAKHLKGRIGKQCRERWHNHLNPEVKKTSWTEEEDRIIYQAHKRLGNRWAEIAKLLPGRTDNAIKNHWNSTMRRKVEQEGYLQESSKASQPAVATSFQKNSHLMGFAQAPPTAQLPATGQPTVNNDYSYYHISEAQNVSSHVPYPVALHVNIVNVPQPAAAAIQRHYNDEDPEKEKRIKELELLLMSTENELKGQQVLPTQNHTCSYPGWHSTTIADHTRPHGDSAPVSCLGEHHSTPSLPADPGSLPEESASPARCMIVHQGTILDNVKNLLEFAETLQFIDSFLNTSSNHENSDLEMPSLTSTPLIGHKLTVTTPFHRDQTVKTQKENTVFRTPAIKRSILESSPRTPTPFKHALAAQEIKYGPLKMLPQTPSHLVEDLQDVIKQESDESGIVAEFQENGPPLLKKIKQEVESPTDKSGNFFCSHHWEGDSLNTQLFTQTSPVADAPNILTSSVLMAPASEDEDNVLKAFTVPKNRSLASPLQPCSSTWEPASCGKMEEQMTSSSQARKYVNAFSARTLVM
Sequence of Glucocorticoid receptor (Homo sapiens) (P04150 whole entry, looked up): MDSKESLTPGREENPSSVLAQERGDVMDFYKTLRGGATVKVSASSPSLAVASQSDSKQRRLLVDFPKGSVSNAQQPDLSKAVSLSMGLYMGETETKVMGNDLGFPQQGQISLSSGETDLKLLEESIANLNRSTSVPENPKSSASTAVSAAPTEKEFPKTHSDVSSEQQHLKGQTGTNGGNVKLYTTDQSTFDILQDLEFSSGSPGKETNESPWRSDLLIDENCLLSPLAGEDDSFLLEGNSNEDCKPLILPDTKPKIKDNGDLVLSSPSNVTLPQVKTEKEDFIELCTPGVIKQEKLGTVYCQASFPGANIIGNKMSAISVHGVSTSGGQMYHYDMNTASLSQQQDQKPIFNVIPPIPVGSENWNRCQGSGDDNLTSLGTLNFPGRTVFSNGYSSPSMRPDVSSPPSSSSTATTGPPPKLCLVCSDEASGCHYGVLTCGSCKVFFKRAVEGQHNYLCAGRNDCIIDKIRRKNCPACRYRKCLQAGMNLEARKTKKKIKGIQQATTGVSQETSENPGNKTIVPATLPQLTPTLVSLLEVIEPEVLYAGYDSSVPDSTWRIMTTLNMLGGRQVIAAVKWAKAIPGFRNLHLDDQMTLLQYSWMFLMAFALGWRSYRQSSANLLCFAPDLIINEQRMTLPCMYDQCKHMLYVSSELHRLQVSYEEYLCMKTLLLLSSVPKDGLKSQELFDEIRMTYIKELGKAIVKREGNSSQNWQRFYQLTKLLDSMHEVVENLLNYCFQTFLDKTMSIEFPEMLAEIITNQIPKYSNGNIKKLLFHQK
Sequence of Myc proto-oncogene protein (Homo sapiens) (P01106 whole entry, looked up, the tested form may be a part): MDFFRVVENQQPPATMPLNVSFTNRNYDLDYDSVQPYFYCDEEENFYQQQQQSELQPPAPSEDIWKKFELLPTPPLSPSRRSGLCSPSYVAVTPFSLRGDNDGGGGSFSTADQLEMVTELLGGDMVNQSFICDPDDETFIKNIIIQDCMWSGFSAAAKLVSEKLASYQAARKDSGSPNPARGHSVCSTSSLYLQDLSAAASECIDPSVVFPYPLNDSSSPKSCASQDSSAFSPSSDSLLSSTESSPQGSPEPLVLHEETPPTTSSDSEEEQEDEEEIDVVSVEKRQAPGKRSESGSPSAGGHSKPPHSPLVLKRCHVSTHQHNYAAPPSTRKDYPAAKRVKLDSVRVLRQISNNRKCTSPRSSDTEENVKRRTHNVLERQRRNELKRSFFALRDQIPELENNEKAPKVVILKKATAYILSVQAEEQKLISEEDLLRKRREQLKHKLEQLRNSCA
Sequence of Oxysterols receptor LXR-alpha (Homo sapiens) (Q13133 whole entry, looked up, the tested form may be a part): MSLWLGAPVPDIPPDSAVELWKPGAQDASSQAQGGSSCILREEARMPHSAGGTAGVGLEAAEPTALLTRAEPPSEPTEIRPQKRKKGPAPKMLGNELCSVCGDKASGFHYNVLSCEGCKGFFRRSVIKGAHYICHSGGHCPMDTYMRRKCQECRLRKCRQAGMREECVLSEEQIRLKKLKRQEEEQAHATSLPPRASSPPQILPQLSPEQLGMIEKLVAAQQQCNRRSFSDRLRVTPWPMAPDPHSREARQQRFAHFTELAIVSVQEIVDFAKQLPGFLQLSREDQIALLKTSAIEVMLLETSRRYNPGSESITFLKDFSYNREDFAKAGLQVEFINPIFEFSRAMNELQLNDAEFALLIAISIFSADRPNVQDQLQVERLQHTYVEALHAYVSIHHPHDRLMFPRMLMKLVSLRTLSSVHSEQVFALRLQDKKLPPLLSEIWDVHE
Sequence of Oxysterols receptor LXR-beta (Homo sapiens) (P55055 whole entry, looked up, the tested form may be a part): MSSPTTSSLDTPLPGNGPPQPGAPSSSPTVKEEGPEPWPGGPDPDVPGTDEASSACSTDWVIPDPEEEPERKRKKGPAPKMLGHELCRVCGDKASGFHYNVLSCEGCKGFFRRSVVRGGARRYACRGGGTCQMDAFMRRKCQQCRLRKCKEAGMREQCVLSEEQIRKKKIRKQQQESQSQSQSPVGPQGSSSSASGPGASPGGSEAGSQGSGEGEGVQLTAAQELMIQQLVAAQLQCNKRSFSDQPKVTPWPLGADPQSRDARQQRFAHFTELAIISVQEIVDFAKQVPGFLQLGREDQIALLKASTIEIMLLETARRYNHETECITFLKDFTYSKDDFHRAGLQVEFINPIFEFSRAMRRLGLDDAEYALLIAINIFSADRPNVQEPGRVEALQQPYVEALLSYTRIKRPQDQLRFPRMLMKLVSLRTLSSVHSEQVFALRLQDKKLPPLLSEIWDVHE

With `CO/C=C(/C(=O)OC)c1ccccc1Oc1cc(Oc2ccccc2C#N)ncn1`, the call in [1], in [2], in [3], in assay [4], in [5] and in assay [6] was inactive. In addition, the call in [7], in assay [8], in assay [9], in assay [10], in assay [11] and in assay [12] was inactive. Moreover, the call in [13], in assay [14], in [15], in assay [16] and in assay [17] was inactive. The AC50 in assay [9] was 71.2 µM (active); in assay [11], 65.6 µM (active); in [15] it was 15.6 µM (active); in assay [17], 21.1 µM (active) and 24.6 µM (active); in assay [18], 13.3 µM (active) [middle of 4 runs].

With `CNC(=O)ON=CC(C)(C)SC`, the outcome in assay [1], in [2], in [3], in assay [19], in assay [4] and in assay [5] was inactive. For the same molecule, the call in assay [6], in [7], in [8], in assay [9], in [10] and in assay [11] was inactive. For the same molecule, the call in assay [13], in assay [20], in assay [14], in assay [15], in assay [16] and in assay [17] was inactive. Besides, in assay [18], the result was inactive. Further, in assay [11], the AC50 was 43.4 µM (active).

On to `Oc1ccccc1-c1ccccc1`, for which the call in [5], in assay [6], in assay [7], in assay [8], in assay [9] and in assay [10] was inactive. The molecule was classed as inactive in [11], in assay [12], in [13], in assay [15], in assay [16] and in assay [17]. Moreover, in assay [18], the outcome was inactive. Also, the AC50 in assay [13] is 50 µM (active); in [14], 32.7 µM (active) and 26.2 µM (active); in assay [15] it was 50 µM (active).

For the molecule `CCCCNC(=O)n1c(NC(=O)OC)nc2ccccc21`, the molecule was classed as inactive in assay [3], in assay [4], in assay [5], in assay [6], in assay [7] and in assay [10]. The molecule was called inactive in assay [11], in assay [13], in assay [20], in assay [14], in [15] and in assay [16]. For the same molecule, the result in assay [17] was inactive. Besides, the AC50 in assay [18] was 6.89 µM (active).

For the molecule `O=C(Nc1ccccc1)Nc1ccnc(Cl)c1`, the result in [2], in [3], in assay [4], in assay [5], in assay [6] and in assay [8] was inactive. For the same molecule, the call in [10], in assay [11], in assay [13], in [16], in assay [17] and in assay [18] was inactive. Also, the AC50 in [9] is 50 µM (active); in assay [20], 30.1 µM (active); in assay [14], 13.7 µM (active); in [15], 33.5 µM (active).

Turning to `CNC(=S)S`, the molecule was classed as inactive in assay [3], in assay [4], in assay [5], in [6], in assay [7] and in assay [8]. Further, the outcome in [9], in assay [10], in assay [11], in assay [12], in [13] and in [20] was inactive. Moreover, the call in assay [15], in assay [16], in assay [17] and in assay [18] was inactive. The AC50 in [14] is 26.7 µM (active) and 17.6 µM (active); in [15] it was 50 µM (active).

Source of the values: PubChem BioAssay (EPA / NIEHS).
